Shown are actives, neighbours in structure and some others; about 2.5% of the full set was active somewhere.
Cruzain inh noDet: blocks cruzain activity in detergent-free assay. P25779. 2.3% of 200,000 active. purified cruzain, Z-FR-AMC fluorescence, no detergent. Potency, µM, without a hit: max response, negative = inhibition, usual class: inhibitors;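 further: plate controls were enzyme without inhibitor for no effect and buffer without enzyme for full effect; nearly all actives have a fitted effect of over 40% in size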
Target sequence (P25779 123-467 limits assumed): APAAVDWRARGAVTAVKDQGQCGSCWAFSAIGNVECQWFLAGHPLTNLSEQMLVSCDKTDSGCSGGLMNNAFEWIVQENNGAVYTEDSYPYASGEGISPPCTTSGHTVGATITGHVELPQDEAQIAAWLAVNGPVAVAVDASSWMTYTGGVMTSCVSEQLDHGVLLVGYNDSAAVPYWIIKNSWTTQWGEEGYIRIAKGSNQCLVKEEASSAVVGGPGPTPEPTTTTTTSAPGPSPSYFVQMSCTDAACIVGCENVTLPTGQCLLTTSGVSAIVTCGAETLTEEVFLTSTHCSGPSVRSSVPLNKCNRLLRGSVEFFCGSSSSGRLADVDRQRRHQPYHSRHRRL
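Purified cruzain at 1.5 nM, pre-incubated 15 min with compound at room temperature in 100 mM sodium acetate pH 5.5, 5 mM DTT, 0.00005% Triton X-100. Reaction started with 2 uM Z-FR-AMC; AMC fluorescence increase over 60 s gives rate.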
Cruzain Triton: cruzain (T. cruzi) inhibition with detergent. purified cruzain, Z-FR-AMC fluorescence, 0.01% Triton. Potency, µM, inactives show max response, negative = inhibition, hits mostly inhibitors. 0.43% of 200,000 active. AID 1478;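 further: plate controls were neutral wells for no effect and buffer without enzyme for full effect; nearly all actives have a fitted effect of over 40% in size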
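Purified cruzain (1.5 nM final) was preincubated with compounds for 15 min at room temperature in 100 mM sodium acetate pH 5.5, 5 mM DTT, 0.01% Triton X-100. Reaction started with 2 uM Z-FR-AMC; AMC fluorescence change over 60 s gave activity.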
Numbers without * were called inactive; ? = inconclusive. The call rests on the fitted dose curve; in most records, active means well fitted curve in the direction sought with a large enough effect; inconclusive means small, poorly fitted or top-dose-only effect, or another doubt; inactive means no such curve, though single readings can be large; an effect the other way counts as inactive or inconclusive. Potency means the concentration at half of the fitted maximal effect.

SMILES	Cruzain inh noDet	Cruzain Triton
Cc1ccc(-c2cc(-c3ccccc3)c(C#N)c(SCC(O)CS(=O)(=O)Cc3ccccc3)n2)cc1 (configuration not stated)	10µM*	-3%
COc1ccc(C2=NN(c3nc(-c4ccccc4)c(CC(=O)O)s3)C(c3ccco3)C2)cc1 (configuration not stated)	13µM*	16µM*
O=C(O)c1ccc(N2CCCCC2)cc1	0%	-6%
Cc1ccc(CNC(=O)c2ccc(Cn3c(SCc4ccc(F)cc4)nc4cccnc43)cc2)o1	0%	-9%
CCOC(=O)Nc1cc(C)ccc1OC	-12%	8%
Cc1c(NC(=O)c2ccc(-c3cccc([N+](=O)[O-])c3)o2)cccc1-c1nc2cc(Cl)ccc2o1	3.2µM*	-6%
O=S(=O)(Nc1nc2ccccc2nc1N1CCc2ccccc2C1)c1ccc(Br)cc1	7.9µM*	-4%
Cc1ccc(NCC(=O)N/N=C\C(Br)=C\c2ccccc2)cc1	13µM*	2%
CCc1ccc(C(=O)c2cn(CC(=O)Nc3ccc(F)cc3)c3cc4c(cc3c2=O)OCO4)cc1	-14%	-7%
COc1ccc(-c2nn3c(-c4ccc(F)cc4)nnc3s2)cc1	?	2%
COc1ccc(C2/C=C\CN(C(=O)OCC3c4ccccc4-c4ccccc43)CC(=O)N2Cc2cccc(F)c2)cc1 (configuration not stated)	25µM*	-2%
c1ccc(CN2CN=C(Nc3nc4ccccc4s3)NC2)cc1	-8%	?
COC(=O)c1c(NC(=O)c2ccc(Br)s2)sc2c1CCC2	10µM*	-6%
COc1ccccc1NC(=O)C1=C(C)Nc2nc(-c3cccs3)nn2C1c1cccnc1 (configuration not stated)	16µM*	0%
Cc1ccc(CNC(=O)Cn2nc(N3CCN(c4ccccc4)CC3)ccc2=O)cc1	-10%	1%
COc1ccc(OC)c(NC(=O)c2ccc(-c3nc(COc4ccccc4)c(C)o3)cc2)c1	16%	-2%
O=C(COC(=O)c1sc2ccccc2c1Cl)Nc1ncc(Cl)cc1Cl	?	-5%
Cc1cccc(C)c1Nc1nn2c(=O)c3cc4c(cc3nc2s1)OCO4	-9%	0%
O=[N+]([O-])c1cccc2ccc(/C=C/c3ccc(C(F)(F)F)cc3)nc12	-4%	-10%
CC(CNC(=O)c1ccc(Cn2c(=O)c3cccn3c3cccnc32)cc1)c1ccccc1 (configuration not stated)	3%	0%
Cc1sc2ncnc(Sc3ccccc3C(=O)Nc3ccc(C#N)cc3)c2c1C	12%	-5%
CSc1ncc(Cl)c(C(=O)N(Cc2ccccc2Cl)C2CCS(=O)(=O)C2)n1 (configuration not stated)	16%	1%
COc1ccc(OC)c(NC(=O)c2cnn(-c3ccc(C)cc3)c2C2CCNCC2)c1	-10%	-8%
Cc1cccc(C)c1-n1ncc(C(=O)NC2CCCC2)c1C1CCN(C(=O)OC(C)(C)C)CC1	-4%	0%
CCOc1ccc(OCC)c(NS(=O)(=O)c2cc(-c3cnc(C)o3)ccc2OC)c1	?	-5%
SMILES	Cruzain inh noDet	Cruzain Triton
FB(F)F	-1%	3%
CC(=O)c1ccc(NS(=O)(=O)c2ccc(C)cc2)cc1	6%	1%
COC(=O)c1ccc2c(c1)c(I)c(-c1ccc(OC)cc1)n2C	?	3%
Cc1ccc(C)c(S(=O)(=O)c2nnn3c2nc(NC2CCCCC2)c2sccc23)c1	-28%	-6%
Cc1sc2nc(SCc3ccccc3)n(Cc3ccco3)c(=O)c2c1C	?	0%
CCOc1ccc(C(=O)NCc2nc3cccnc3n2Cc2cccc(OC)c2)cc1	5%	-3%
CN(C)S(=O)(=O)c1cccc(NC(=S)NN=C(Cc2ccccc2)Cc2ccccc2)c1	32µM*	-3%
Cc1ccc(O)c(C(=O)c2cnc3onc(-c4ccc(F)cc4)c3c2)c1	13µM*	-4%
Cc1ccc(-c2nnn(CC(=O)Nc3ccc4nn(-c5ccccc5)nc4c3)n2)o1	10µM*	-7%
CCc1ccc(C(=O)COC(=O)C(CCSC)NC(=O)c2ccccc2)cc1 (configuration not stated)	-12%	-3%
CCOc1ccc(NCc2nnc(SCC(=O)Nc3nc(-c4ccccc4)cs3)n2-c2ccccc2)cc1	25µM*	1%
Clc1nc(Cl)nc(N(c2ccccc2)c2ccccc2)n1	-10%	-2%
Cc1nc(N2CCOCC2)c2c(C(=O)N3CCN(c4cccc(C)c4C)CC3)c(C)oc2n1	?	10%
COc1ccc(CNC(=O)c2ccc(-c3nc(CSc4ccccc4)c(C)o3)cc2)cc1	4%	-2%
Cc1ccc(Cl)cc1NC(=O)Cn1c(=O)n(CCC(=O)NCc2ccc3c(c2)OCO3)c(=O)c2sccc21	-3%	-1%
CCOc1ccc(Br)cc1S(=O)(=O)Nc1ccc(NC(=O)c2ccccc2C)cc1	?	-2%
COCCNC(=O)c1ccccc1NC(=O)c1nsc2ccccc12	?	-10%
COc1ccc(-c2nn(-c3ccccc3)cc2/C=C/C(=O)OCC(=O)Nc2cccc(C#N)c2)cc1	32µM*	0%
COC(=O)c1n[nH]n(-c2ccccc2)c1=O	-10%	0%
